Assay [1] concerns the target T1, Inhibitor of nuclear factor kappa-B kinase subunit epsilon (Homo sapiens) (UniProt Q14164).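 Further: reported values are averaged percent inhibition figures against human IKKε.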
T1 sequence (whole entry): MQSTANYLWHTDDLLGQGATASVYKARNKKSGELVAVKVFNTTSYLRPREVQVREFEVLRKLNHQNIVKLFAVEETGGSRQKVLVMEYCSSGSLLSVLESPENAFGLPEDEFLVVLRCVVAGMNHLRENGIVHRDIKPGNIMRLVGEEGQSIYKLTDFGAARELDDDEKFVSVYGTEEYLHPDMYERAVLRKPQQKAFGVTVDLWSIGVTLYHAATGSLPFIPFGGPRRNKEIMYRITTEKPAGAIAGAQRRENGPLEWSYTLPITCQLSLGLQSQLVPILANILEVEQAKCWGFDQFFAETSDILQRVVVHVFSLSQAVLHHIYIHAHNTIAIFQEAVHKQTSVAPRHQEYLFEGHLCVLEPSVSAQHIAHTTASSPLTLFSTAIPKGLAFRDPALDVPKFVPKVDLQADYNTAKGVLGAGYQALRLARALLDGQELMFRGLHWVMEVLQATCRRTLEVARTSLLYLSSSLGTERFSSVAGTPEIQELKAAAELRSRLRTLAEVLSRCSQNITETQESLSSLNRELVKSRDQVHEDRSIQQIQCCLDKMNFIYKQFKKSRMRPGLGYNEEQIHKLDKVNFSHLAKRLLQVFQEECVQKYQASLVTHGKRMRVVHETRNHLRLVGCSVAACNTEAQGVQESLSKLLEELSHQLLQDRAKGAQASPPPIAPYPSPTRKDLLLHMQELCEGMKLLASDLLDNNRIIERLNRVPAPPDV
As to conditions: at 1 µM.

The target in assay [2] is T2, Serine/threonine-protein kinase Nek1 (Homo sapiens) (UniProt Q96PY6).
T2 sequence (whole entry): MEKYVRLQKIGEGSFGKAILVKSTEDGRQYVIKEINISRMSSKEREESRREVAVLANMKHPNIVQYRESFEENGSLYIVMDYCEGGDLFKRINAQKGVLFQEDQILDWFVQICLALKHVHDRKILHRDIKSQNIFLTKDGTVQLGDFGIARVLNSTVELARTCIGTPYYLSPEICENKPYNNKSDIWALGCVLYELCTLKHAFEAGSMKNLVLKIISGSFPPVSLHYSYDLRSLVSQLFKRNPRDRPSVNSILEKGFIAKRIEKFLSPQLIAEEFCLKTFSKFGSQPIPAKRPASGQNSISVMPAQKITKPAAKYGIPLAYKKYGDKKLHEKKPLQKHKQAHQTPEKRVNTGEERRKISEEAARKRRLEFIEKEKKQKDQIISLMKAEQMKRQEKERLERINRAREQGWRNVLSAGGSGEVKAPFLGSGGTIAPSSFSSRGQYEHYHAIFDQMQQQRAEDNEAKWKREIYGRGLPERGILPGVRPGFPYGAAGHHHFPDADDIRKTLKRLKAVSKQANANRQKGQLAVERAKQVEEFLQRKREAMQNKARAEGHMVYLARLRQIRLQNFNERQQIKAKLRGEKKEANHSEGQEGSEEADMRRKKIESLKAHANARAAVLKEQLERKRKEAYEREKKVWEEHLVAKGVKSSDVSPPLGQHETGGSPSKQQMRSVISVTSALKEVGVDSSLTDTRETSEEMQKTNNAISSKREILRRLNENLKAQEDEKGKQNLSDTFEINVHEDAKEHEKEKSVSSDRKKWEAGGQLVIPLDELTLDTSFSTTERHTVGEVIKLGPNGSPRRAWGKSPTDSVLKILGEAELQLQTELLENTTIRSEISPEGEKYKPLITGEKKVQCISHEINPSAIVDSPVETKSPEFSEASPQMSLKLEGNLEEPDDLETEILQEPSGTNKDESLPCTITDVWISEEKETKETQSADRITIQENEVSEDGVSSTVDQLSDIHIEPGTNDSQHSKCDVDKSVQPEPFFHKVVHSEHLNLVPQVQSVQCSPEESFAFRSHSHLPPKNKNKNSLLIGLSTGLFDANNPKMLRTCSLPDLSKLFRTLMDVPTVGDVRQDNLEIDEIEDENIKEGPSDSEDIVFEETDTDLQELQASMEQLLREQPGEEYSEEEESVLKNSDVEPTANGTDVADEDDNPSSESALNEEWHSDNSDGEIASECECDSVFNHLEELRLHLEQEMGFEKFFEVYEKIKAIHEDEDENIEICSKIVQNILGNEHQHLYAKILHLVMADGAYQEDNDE
As to conditions: at 0.1 µM.

For assay [3], the target named is T2, Serine/threonine-protein kinase Nek1 (Homo sapiens). As to conditions: at 1 µM.
Assay [4] deals with T3, Serine/threonine-protein kinase Nek2 (Homo sapiens) (UniProt P51955).
T3 sequence (whole entry): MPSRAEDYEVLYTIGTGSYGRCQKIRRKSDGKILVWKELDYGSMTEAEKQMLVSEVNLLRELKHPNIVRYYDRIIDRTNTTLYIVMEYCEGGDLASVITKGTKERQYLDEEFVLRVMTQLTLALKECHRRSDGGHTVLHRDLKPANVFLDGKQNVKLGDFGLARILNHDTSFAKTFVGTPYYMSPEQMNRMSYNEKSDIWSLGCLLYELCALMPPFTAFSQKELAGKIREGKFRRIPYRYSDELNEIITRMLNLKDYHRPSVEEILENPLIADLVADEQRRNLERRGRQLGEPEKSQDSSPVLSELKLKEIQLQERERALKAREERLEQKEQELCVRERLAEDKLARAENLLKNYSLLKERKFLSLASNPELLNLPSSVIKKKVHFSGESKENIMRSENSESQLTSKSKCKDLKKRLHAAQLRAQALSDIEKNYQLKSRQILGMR
As to conditions: at 0.1 µM.

The target of assay [5] is T3, Serine/threonine-protein kinase Nek2 (Homo sapiens). The following applies: at 1 µM.
Assay [6] addresses Serine/threonine-protein kinase Nek6 (Homo sapiens) (UniProt Q9HC98). As to conditions: at 0.1 µM.
For assay [7] the target is unchanged. The following applies: at 1 µM.
Assay [8] deals with Serine/threonine-protein kinase Nek7 (Homo sapiens) (UniProt Q8TDX7). The following applies: at 0.1 µM.
For assay [9] the target is unchanged. The following applies: at 1 µM.
Assay [10] concerns the target T4, Serine/threonine-protein kinase Nek9 (Homo sapiens) (UniProt Q8TD19).
T4 sequence (whole entry): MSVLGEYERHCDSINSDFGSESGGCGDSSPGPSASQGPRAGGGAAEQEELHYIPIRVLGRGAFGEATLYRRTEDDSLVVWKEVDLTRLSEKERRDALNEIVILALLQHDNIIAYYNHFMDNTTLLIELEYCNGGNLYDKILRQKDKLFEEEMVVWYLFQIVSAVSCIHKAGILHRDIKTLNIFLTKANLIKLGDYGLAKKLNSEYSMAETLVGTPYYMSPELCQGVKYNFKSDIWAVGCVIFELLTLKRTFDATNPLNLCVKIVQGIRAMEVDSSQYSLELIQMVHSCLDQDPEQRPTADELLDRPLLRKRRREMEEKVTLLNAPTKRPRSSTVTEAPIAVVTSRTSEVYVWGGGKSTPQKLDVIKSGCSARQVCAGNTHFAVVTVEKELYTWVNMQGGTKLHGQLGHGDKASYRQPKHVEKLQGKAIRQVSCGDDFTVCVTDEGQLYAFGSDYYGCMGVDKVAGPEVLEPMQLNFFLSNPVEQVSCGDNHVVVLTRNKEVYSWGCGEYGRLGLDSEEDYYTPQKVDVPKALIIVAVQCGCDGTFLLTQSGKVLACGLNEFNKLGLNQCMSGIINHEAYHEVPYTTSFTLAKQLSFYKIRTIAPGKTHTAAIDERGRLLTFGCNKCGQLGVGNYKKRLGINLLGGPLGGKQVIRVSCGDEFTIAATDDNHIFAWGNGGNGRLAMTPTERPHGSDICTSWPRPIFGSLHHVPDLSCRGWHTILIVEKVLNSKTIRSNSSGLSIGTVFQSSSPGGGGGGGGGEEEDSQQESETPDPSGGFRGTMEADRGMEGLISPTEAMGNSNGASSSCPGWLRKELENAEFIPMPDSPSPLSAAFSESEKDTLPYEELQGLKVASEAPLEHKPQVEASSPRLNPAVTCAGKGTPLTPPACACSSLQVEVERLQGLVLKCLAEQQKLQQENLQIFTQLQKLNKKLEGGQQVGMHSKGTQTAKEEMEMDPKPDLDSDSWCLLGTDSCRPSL
As to conditions: at 0.1 µM.

The target of assay [11] is T4, Serine/threonine-protein kinase Nek9 (Homo sapiens). As to conditions: at 1 µM.
In assay [12] the target is Serine/threonine-protein kinase PLK1 (Homo sapiens) (UniProt P53350). As to conditions: at 0.1 µM.
Assay [13] has the same target. As to conditions: at 1 µM.
In assay [14] the target is T5, Dual specificity protein kinase TTK (Homo sapiens) (UniProt P33981).
T5 sequence (whole entry): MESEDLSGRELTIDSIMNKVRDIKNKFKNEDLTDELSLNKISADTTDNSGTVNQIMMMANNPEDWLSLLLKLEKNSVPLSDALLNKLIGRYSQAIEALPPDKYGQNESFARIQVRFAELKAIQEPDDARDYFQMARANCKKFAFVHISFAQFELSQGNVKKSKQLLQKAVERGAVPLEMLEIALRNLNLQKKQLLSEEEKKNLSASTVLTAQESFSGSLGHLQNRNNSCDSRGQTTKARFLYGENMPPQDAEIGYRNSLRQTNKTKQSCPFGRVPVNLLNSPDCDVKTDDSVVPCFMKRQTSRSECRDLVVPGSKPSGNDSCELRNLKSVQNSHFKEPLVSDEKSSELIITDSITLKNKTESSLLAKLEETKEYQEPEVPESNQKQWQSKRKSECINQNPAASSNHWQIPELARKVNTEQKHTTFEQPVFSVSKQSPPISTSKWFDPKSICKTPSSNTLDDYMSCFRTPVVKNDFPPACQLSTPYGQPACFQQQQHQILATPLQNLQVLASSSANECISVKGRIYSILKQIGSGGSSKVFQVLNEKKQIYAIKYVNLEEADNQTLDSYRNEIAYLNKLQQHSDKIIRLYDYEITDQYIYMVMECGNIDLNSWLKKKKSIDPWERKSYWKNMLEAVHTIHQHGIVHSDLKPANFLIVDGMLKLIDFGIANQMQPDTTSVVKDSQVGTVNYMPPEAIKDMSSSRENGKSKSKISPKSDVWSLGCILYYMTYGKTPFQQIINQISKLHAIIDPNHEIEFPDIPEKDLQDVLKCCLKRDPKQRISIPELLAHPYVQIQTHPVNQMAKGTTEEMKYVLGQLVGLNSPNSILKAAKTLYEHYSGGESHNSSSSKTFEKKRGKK
The following applies: at 0.1 µM.

Assay [15] has as its system T6, Receptor-type tyrosine-protein kinase FLT3 (Homo sapiens), P36888 [D835Y].
T6 sequence (whole entry): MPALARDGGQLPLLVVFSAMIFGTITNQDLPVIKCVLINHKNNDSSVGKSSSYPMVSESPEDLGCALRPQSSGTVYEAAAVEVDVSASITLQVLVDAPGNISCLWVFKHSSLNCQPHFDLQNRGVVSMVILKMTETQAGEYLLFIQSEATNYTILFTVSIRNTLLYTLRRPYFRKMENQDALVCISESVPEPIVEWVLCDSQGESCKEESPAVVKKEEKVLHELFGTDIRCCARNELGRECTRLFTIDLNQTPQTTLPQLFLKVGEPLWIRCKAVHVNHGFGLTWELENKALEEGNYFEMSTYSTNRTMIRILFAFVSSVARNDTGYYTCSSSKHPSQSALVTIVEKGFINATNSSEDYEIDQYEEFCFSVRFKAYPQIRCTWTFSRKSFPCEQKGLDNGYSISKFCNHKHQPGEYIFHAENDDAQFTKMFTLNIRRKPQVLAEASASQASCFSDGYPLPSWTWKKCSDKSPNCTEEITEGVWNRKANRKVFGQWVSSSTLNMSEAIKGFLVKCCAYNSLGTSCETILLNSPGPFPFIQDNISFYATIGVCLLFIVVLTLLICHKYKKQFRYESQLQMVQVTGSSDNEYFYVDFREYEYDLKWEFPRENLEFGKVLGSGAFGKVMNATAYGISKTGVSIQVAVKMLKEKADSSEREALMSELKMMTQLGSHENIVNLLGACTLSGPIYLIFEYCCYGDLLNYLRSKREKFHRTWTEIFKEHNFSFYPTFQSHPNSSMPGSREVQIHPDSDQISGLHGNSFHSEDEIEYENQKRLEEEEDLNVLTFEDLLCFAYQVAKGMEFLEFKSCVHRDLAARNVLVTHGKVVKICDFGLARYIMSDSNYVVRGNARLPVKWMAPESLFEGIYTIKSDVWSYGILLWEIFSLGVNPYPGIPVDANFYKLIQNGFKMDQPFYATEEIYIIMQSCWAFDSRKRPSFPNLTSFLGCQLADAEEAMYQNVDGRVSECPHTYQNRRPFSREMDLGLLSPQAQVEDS
The following applies: at 1 µM.

For assay [16], the target named is Vascular endothelial growth factor receptor 3 (Homo sapiens) (UniProt P35916). The following applies: at 0.1 µM.
Assay [17] shares this target. As to conditions: at 1 µM.
For assay [18], the target named is Macrophage colony-stimulating factor 1 receptor (Homo sapiens) (UniProt P07333). As to conditions: at 0.1 µM.
Assay [19] shares this target. As to conditions: at 1 µM.
Assay [20] concerns the target Tyrosine-protein kinase Fyn (Homo sapiens) (UniProt P06241). The following applies: at 0.1 µM.

Sequence of Serine/threonine-protein kinase Nek7 (Homo sapiens) (Q8TDX7 whole entry, looked up): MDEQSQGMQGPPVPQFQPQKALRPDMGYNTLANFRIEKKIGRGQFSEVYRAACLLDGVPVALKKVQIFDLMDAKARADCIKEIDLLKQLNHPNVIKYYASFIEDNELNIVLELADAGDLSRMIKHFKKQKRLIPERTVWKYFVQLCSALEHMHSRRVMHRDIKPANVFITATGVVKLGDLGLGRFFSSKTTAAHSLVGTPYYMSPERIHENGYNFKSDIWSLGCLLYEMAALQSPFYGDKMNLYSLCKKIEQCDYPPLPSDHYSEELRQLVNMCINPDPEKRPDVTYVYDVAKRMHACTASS
Sequence of Serine/threonine-protein kinase Nek6 (Homo sapiens) (Q9HC98 whole entry): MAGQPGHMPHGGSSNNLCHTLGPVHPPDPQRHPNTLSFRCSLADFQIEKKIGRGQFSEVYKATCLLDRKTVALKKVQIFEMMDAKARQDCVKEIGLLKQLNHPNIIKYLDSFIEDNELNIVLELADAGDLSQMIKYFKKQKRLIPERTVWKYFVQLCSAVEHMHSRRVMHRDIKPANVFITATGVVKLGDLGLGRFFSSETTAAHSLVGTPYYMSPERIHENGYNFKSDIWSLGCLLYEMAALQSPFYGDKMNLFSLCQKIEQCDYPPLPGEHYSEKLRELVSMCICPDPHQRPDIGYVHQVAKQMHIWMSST
Sequence of Serine/threonine-protein kinase PLK1 (Homo sapiens) (P53350 whole entry): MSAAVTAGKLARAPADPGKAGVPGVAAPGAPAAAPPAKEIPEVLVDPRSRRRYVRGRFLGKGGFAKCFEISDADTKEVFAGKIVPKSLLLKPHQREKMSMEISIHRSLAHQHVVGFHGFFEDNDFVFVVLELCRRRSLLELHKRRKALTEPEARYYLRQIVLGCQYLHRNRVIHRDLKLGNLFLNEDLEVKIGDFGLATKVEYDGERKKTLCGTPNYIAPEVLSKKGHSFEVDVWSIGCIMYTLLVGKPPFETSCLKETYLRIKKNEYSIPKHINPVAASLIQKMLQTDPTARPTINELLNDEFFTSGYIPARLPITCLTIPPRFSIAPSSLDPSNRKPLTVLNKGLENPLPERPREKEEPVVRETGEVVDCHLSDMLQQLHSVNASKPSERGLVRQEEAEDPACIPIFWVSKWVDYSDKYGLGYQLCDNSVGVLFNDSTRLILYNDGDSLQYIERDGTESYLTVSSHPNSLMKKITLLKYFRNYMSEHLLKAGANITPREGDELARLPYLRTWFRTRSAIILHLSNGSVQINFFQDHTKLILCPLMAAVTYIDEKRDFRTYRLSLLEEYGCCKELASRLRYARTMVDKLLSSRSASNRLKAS
Sequence of Macrophage colony-stimulating factor 1 receptor (Homo sapiens) (P07333 whole entry): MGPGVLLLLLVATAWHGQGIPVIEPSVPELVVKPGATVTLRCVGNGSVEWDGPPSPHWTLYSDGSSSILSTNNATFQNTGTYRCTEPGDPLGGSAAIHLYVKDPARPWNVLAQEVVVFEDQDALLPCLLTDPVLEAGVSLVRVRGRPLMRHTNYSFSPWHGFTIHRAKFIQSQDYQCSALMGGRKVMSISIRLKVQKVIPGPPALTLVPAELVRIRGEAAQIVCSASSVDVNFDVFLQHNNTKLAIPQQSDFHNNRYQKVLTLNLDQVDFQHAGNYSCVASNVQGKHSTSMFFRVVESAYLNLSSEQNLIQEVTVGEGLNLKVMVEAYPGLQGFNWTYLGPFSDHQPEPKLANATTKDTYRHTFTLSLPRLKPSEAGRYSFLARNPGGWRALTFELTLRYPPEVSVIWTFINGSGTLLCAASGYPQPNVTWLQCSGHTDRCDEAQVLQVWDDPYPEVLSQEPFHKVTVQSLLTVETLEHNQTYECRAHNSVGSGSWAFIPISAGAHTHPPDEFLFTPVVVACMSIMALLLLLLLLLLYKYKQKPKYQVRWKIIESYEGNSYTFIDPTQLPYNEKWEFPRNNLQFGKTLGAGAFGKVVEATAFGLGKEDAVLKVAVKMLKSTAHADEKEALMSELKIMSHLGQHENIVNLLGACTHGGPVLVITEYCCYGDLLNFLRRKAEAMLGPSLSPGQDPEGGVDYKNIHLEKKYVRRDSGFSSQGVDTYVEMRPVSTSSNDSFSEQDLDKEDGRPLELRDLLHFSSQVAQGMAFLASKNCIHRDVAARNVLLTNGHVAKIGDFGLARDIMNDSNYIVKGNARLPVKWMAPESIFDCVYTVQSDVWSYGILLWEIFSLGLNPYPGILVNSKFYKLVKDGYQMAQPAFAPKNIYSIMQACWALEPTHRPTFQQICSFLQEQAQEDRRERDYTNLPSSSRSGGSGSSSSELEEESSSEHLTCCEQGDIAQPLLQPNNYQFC
Sequence of Vascular endothelial growth factor receptor 3 (Homo sapiens) (P35916 whole entry): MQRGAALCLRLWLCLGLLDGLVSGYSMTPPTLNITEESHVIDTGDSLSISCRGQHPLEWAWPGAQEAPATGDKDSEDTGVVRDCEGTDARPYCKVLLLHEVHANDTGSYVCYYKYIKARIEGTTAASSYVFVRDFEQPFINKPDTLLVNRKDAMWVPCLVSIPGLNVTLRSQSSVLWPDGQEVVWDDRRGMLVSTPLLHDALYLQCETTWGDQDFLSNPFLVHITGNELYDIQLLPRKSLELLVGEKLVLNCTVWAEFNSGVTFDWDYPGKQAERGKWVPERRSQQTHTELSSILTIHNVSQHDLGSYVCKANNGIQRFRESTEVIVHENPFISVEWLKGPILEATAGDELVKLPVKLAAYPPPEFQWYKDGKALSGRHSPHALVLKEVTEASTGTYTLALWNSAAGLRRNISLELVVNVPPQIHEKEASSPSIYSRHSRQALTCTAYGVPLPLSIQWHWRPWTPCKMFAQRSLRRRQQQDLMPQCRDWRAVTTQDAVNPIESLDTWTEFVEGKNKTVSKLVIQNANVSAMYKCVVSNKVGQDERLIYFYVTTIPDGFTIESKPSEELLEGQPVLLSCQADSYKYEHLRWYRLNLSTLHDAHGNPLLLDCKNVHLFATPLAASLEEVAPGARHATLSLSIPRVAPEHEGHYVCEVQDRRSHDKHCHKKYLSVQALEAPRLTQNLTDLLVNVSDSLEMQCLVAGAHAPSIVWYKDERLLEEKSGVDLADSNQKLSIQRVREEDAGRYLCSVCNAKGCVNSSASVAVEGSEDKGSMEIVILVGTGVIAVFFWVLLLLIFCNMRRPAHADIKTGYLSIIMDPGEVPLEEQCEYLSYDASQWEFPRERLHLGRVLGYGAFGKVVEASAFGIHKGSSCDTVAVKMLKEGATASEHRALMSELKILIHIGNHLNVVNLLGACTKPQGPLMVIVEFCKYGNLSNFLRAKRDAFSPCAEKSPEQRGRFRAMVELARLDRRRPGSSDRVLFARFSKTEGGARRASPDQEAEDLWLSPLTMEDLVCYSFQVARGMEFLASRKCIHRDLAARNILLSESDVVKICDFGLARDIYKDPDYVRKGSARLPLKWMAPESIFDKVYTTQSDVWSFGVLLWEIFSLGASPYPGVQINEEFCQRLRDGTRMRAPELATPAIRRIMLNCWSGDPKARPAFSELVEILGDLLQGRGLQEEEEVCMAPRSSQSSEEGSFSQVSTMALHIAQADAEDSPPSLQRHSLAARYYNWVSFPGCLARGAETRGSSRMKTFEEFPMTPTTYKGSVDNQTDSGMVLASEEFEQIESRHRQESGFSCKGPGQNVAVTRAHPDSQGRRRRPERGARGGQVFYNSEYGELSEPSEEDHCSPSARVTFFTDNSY
Sequence of Tyrosine-protein kinase Fyn (Homo sapiens) (P06241 2-537 limits assumed): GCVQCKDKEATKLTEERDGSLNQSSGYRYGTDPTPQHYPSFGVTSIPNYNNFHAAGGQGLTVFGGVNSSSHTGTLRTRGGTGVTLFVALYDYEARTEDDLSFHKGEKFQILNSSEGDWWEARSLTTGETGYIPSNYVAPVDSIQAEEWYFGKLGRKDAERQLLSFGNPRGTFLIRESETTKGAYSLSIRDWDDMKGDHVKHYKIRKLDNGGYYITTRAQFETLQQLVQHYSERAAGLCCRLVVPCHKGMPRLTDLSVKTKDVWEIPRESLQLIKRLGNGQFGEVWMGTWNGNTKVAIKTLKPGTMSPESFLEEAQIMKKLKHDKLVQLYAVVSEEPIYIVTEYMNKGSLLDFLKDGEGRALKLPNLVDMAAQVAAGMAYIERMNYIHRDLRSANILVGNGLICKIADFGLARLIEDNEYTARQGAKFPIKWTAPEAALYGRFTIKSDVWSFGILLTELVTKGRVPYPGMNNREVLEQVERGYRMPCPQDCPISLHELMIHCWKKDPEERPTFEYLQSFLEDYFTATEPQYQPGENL

The inhibition is the drop in the measured response relative to a control, in per cent. For `CS(=O)(=O)CCNCc1nc(-c2ccc3ncnc(Nc4ccc(OCc5cccc(C(F)(F)F)c5)cc4)c3c2)cs1`, the inhibition in assay [1] was 2.82%; in assay [2] it was 1.67%; in assay [3], 3.9%; in assay [4], 2.86%; in assay [5] it was 0.5%; in assay [6] it was -0.59%. For the same compound, the inhibition was 2.66% in assay [7]; 1.6% in assay [8]; 5.52% in assay [9]; 3.06% in [10]; -0.39% in assay [11]; 1.34% in [12]. The inhibition in assay [13] is 3.51%; in [14], 3.6%; in [15], 4.19%; in assay [16] it was 3.13%; in assay [17], 2.21%; in assay [18], 0.88%. In addition, the inhibition in [19] was found to be 8.87%; in assay [20] it was 1.59%.
Turning to `Nc1nccc(-c2c(-c3ccc(F)cc3)ncn2CCCN2CCOCC2)n1`, the inhibition in [1] came to 5.9%; in assay [2], 2.11%; in assay [3], 3.63%; in assay [4], 4.66%; in assay [5], 5.54%; in assay [6], 3.27%. Further, the inhibition in assay [7] is 0.28%; in assay [8] it was 5.79%; in [9], 4.4%; in assay [10], 9.19%; in assay [11] it was 15.2%; in assay [12], 2.14%. The inhibition in assay [13] is 4.49%; in assay [14] it was 10.5%; in assay [15], -6.25%; in assay [16], 15.4%; in assay [17], 17%; in assay [18], 2.72%. Besides, the inhibition is 1.51% in assay [19] and 0.86% in [20].
